Measured values from PubChem BioAssay.
The source made the active and inactive calls. Unless noted, no stated cut-off is given here; in the data, active means nuclear beta-catenin stimulation mostly above about 4.2% (no sharp cut-off); inactive means mostly below about 10%.

Tests used:
[1] = Wnt pathway potentiators raising nuclear beta-catenin – imaging, WNT3A-conditioned medium, mouse C2C12, NPC library, primary screen (AID 1117326); settings: stronger effect = higher value; further: reference of the scale not given here
[2] = stimulators of insulin release from INS-1E, primary screen, cell-based, 5 mM glucose, NPC library (AID 1117329;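 active means compound raises insulin release from rat beta cells at 5 mM glucose, no numeric limit stated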; further: reference of the scale not given here); settings: rat INS-1E insulin secretion, at 10 µM, stronger effect = higher value
[3] = growth inhibition of GSK3B-pretreated HCT116 cells – cell-based, CellTiter-Glo, 0.2 to 20 µM (AID 1117336;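 active means compounds lowering colon cancer cell viability after pretreatment blocking the GSK3B kinase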); settings: HCT116 viability after GSK3B inhibitor, at 20 µM, stronger effect = higher value
[4] = inhibition of endothelial tube formation, primary screen, imaging, VEGF stimulated, CD31 staining, tube area, NPC library (AID 1117340;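 active means compound that reduces growth-factor-driven endothelial tube area in a mixed cell culture, no cutoff stated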); settings: VEGF-stimulated ADSC/ECFC co-culture, at 10 µM, stronger effect = higher value
[5] = GLP1 release stimulators, primary, NCI-H716, NPC library (AID 1117341;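 active means compound raises GLP1 secretion from the human gut endocrine cells, with no numeric limit stated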; further: reference of the scale not given here); settings: NCI-H716 cells, at 10 µM, stronger effect = higher value
[6] = HCT116 colon cancer cell growth inhibition, primary screen, CellTiter-Glo luminescence, NPC library (AID 1117342;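 active means compounds that lower survival of HCT116 colon cancer cells in the luminescence readout, no numeric limit stated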); settings: at 20 µM (top of the series)
[7] = reduced SW480 viability measured with CellTiter-Glo, NPC library, primary (AID 1117343;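 active means compounds that lower viability of the colon cancer cells in the luminescence readout, with no numeric limit stated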); settings: CellTiter-Glo luminescence; at 20 µM (top of the series)
[8] = NPC library primary testing for decreased DLD-1 cell viability via CellTiter-Glo (AID 1117346;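 active means compounds that lower survival of DLD-1 colon cancer cells in the luminescence readout, no cutoff given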); settings: DLD-1 viability, CellTiter-Glo luminescence; at 20 µM (top of the series)

Row | Compound | nuclear beta-catenin stimulation ([1]; at 10 µM) | nuclear beta-catenin stimulation ([1]; stimulation, at 2 µM) [%] | insulin secretion stimulation [2] | viability decrease [3] | tube area decrease [4] | GLP1 secretion stimulation [5] | inhibition of viability [6] | viability decrease (inhibition) [7] | viability decrease (inhibition) [8]
1 | CN1CCN(C(=O)C2CCCCC2)CC1 | 0% (inactive) | -0.3 | 4.2% (inactive) | -2.7% (inactive) | -5.2% (inactive) | 5.1% (inactive) | 12% (inactive) | 28.1% (inactive) | 11.9% (inactive)
2 | CCc1cccc2c(CCO)c[nH]c12 | 1.1% (inactive) | 0.4 | 0.7% (inactive) | 12.2% (inactive) | -19.3% (inactive) | 0.1% (inactive) | -1.1% (inactive) | -18% (inactive) | -6.5% (inactive)
3 | Nc1ncnc(Nc2ccccc2)n1 | 0.5% (inactive) | 0.6 | -1.2% (inactive) | 3.65% (inactive) | -16% (inactive) | -0.9% (inactive) | 2.7% (inactive) | 51.8% (active) | 19.1% (inactive)
4 | Cc1cc(O)c(C)c(C)c1O | 2.1% (inactive) | -0.4 | 1.3% (inactive) | 4.5% (inactive) | -1.3% (inactive) | -0.5% (inactive) | -1.8% (inactive) | -15.7% (inactive) | -26.1% (inactive)
5 | CCCC(=O)Nc1ccc(O)c(C(C)=O)c1 | 1.7% (inactive) | 0.4 | 3.1% (inactive) | -4.4% (inactive) | -7% (inactive) | -3.4% (inactive) | 2.9% (inactive) | -3.5% (inactive) | 2.6% (inactive)
6 | O=C1NC2CCCCN2C12CCN(CCCN1c3ccccc3CCc3ccc(Cl)cc31)CC2 (stereo unspecified) | 13.1% (inactive) | 0.1 | 3.85% (inactive) | 108% (active) | 89.4% (active) | 13.3% (inactive) | 112% (active) | 128% (active) | 101% (active)
7 | CC(O)COc1ccccc1 (stereo unspecified) | -0.1% (inactive) | 1.5 | -0.2% (inactive) | -28.5% (inactive) | 11.1% (inactive) | 0.5% (inactive) | -11.1% (inactive) | -146% (inactive) | -19.2% (inactive)
8 | Nc1ccncc1N | 0.2% (inactive) | 0.5 | -0.7% (inactive) | -2.2% (inactive) | -31% (inactive) | 3.3% (inactive) | 3.4% (inactive) | 7.7% (inactive) | 6.9% (inactive)
9 | CCC(C(=O)OCCN1CCOC(c2ccccc2)C1C)c1ccccc1 (stereo unspecified) | 1% (inactive) | 1.6 | 1.7% (inactive) | -40.8% (inactive) | 3.7% (inactive) | 5.9% (inactive) | 15.8% (inactive) | -0.4% (inactive) | 22.2% (inactive)
10 | CN=C(N)NC(=O)Nc1c(C)cccc1C | -1.8% (inactive) | -0.4 | -1.2% (inactive) | -12.4% (inactive) | -1.8% (inactive) | -0.6% (inactive) | 11.3% (inactive) | -1.5% (active) | -0.9% (inactive)
11 | CCCOc1ccc2c(c1)CC[C@@H]1[C@@H]2CC[C@]2(C)C(OC)CC[C@@H]12 (stereo partly specified) | 0.5% (inactive) | 0 | -0.1% (inactive) | 69.6% (active) | -3.1% (inactive) | -0.8% (inactive) | 56% (active) | 103% (active) | 40.8% (inactive)
12 | COC(=O)c1ccc(O)cc1 | 1.3% (inactive) | 0.3 | -1.8% (inactive) | -8.75% (inactive) | 4.5% (inactive) | 0.6% (inactive) | -9.8% (inactive) | 18.8% (inactive) | -6.75% (inactive)
13 | CC(C)=CCC/C(C)=C/CC/C(C)=C/C(=O)OCC(=O)[C@@]1(O)CC[C@H]2[C@@H]3CCC4=CC(=O)C=C[C@]4(C)[C@H]3[C@@H](O)C[C@@]21C | -1% (inactive) | 0 | -2% (inactive) | 92.3% (active) | 107% (active) | -0.8% (inactive) | 98.2% (active) | 86.2% (active) | 88.5% (active)
14 | O=C(O)C1CSC(C(=O)O)N1 (stereo unspecified) | 0.7% (inactive) | 1.2 | -0.4% (inactive) | -6.8% (inactive) | -2.5% (inactive) | -3.3% (inactive) | 2.5% (inactive) | 4% (inactive) | -8.7% (inactive)
